Most compounds without a hit are left out; they make up all but 12% or so of the library.
FMDV antiviral: antivirals against foot and mouth disease virus; FMDV antiviral cell-based qHTS; Potency, µM (doses to about 57.9 µM), inactives show top-dose activity change, negative = inhibition, usual class: inhibitors; hit rate 1.2% among 410,000; AID 1159524; calls by dose curve; tested in HEK293T cells; also: read-out not given here; potency is read from the fitted curve at half-maximal effect; % is scaled to controls: 0 for no effect and ±100 for the full control effect; nearly all actives have a fitted effect of over 45% in size
CHX counter: affects cycloheximide protein synthesis inhibition readout, counter-screen; cell reporter, cycloheximide protein synthesis inhibition counterscreen; max response, %; hit rate 12% among 300,000; in the data active = max response mostly above about 13%, no sharp cut-off; inactive = mostly below about 14%; also: read at 38.3 µM for the half of the compounds with a filed dose; 0% is about no effect
Sm TGR inh: blocks Schistosoma mansoni thioredoxin glutathione reductase; purified TGR, DTNB reduction, TNB absorbance 405 nm; Potency, µM (top dose mostly 114 µM), for inactives: top-dose activity change, negative = inhibition, actives largely listed as inhibitors; hit rate 3% among 360,000; active = well fitted inhibition curve with a large enough effect; inconclusive = small, poorly fitted or top-dose-only effect; inactive = no such curve, though single readings can be large or run the other way; also: potency is read from the fitted curve at half-maximal effect; % is scaled to controls: 0 for no effect and ±100 for the full control effect; nearly all actives have a fitted effect of over 60% in size
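Kinetic colorimetric format: TGR-catalysed, NADPH-driven DTNB reduction monitored via TNB absorbance. Enzyme dispensed at 20 nM; compound exposure 15 min at room temperature before reaction start.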
Shiga inhibitor: blocks Shiga toxin action in Vero cells. Vero cells, Shiga toxin protein synthesis inhibition reporter. inhibition, % at 38.7 µM. hit rate 9.2% among 290,000; in the data active = inhibition mostly above about 28%, no sharp cut-off; inactive = mostly below about 43%; also: 0% is about no effect
Active calls of the source: *; ? = inconclusive; nt = no result given; + = active, no number; [ ] = remark or other dose.

SMILES | FMDV antiviral | CHX counter | Sm TGR inh | Shiga inhibitor
COC(=O)Nc1nc2c(s1)CCCC2 | 42% | 28* | 0% | 36*
O=C1CCCc2ccccc2N1Cc1ccc(F)cc1 | -15% | -4 | 33% | -19
CC(C)Oc1ccc(C(=O)Nc2ccc3c(c2)CCCN3C(=O)c2cccs2)cc1 | 22µM* | nt | 2% | nt
COc1ccc(CCNC(=O)Cc2cccs2)cc1OC | -6% | 0 | 0% | 10
O=C1CCCc2c1cc(-c1ccccc1)n2-c1ccccc1 | ? | 2 | -21% | -10
Cc1ccc(Cl)cc1N1CCN(C(=O)CCSCc2ccccc2F)CC1 | -5% | nt | 8% | nt
Cc1ccc(-n2ccn(CC(=O)c3ccc(F)cc3)c(=O)c2=O)cc1C | 40% | nt | -23% | nt
CCC(=O)N1c2ccccc2CC1C(=O)NCc1ccc(OC(C)C)cc1 (centres undefined) | ? | nt | -1% | nt
Cc1cc(C(=O)CSc2nc(N)cc(N)n2)c(C)n1CCc1ccc(F)cc1 | 25µM* | -1 | 2% | -3
CC(=O)c1ccc(-c2ccc(C(=O)N3CCN(c4ccc(F)cc4)CC3)o2)cc1 | -27% | 21* | -18% | 19
Cc1ccc(S(=O)(=O)Cc2nc(-c3ccc(C(=O)NCc4ccccc4C)cc3)oc2C)cc1 | -12% | nt | ? | nt
COCCn1c(C)cc(C(=O)CSc2nnc(C)s2)c1C | 7.9µM* | -4 | 1% | -10
CC(C)(C)c1cc(CP(=O)(c2ccccc2)c2ccccc2)cc(C(C)(C)C)c1O | ? | 13* | ? | nt
O=C(N[C@H]1CCCCNC1=O)c1cc(COc2ccc(F)cc2F)on1 | 21% | 19* | 3% | 9
N#Cc1ccc(CSc2nnc(NC(=O)C3CC(=O)N(c4ccc5c(c4)OCCO5)C3)s2)cc1 (centres undefined) | 7% | 11* | -2% | -2
N#CC12C(N)=NC3(OCCO3)C1(C#N)C1=C(CCC1)NC2c1ccccc1 (centres undefined) | -4% | 17* | -35% | 25
O=C(O)CSCC(=O)Nc1ccc(Cl)cc1C(F)(F)F | 7% | -3 | nt | -6
COc1ccc(CC(=O)N2CCc3cc(OC)c(OC)cc3C2COc2ccc(OC)cc2)cc1 (centres undefined) | 0% | nt | 3% | nt
CCc1ccc(C(=O)/C=C/NCc2ccc(F)cc2)cc1 | 24% | 19* | -2% | 49
Cc1cccc(-n2ncc3c(N4CCN(c5ccccc5)CC4)ncnc32)c1 | ? | nt | 4% | nt
CC1CC[C@@]2(OC1)OC1C(O)C3C4CC[C@H]5CC(O[C@@H]6O[C@@H](CO)[C@H](OC7OC(CO)C(O)C(OC8OCC(O)C(O)[C@H]8O)[C@@H]7O[C@@H]7OC(CO)[C@H](O)[C@@H](O[C@@H]8OC(CO)C(O)C(O)C8O)C7O)C(O)C6O)C(O)C[C@]5(C)C4CC[C@]3(C)C1C2C (some centres undefined) | 35µM* | nt | nt | nt
CS(=O)(=O)N1N=C(c2cccs2)CC1c1ccc(F)cc1 (centres undefined) | 17% | 33* | -10% | 51
COC(=O)CN1C(=O)CSc2ccc(S(=O)(=O)N3CCOCC3)cc21 | -5% | nt | 2% | nt
CCN(CC(=O)NCc1ccc(F)cc1)C(=O)/C=C/c1ccco1 | 1% | 1 | 20µM* | -3
O=C(COc1cccnc1[N+](=O)[O-])NCCc1ccccc1 | 18% | 14* | -5% | 16
SMILES | FMDV antiviral | CHX counter | Sm TGR inh | Shiga inhibitor
CC(NC(=O)c1ccc(Br)o1)C1CCCO1 (centres undefined) | -21% | -3 | -8% | 8
Cc1ccc2occ(-c3cc(-c4ccc(F)cc4)nc4c3COc3ccc(F)cc3-4)c(=O)c2c1 | -16% | nt | -11% | nt
Cc1c(C(N)=O)sc(N)c1C(=O)OC(C)C | 23% | 2 | 0% | 11
CCCCCC(=O)NNC(=O)Nc1ccccc1 | -2% | -4 | 0% | -15
CCc1ccc(-c2csc(NC(=O)C3CC(=O)N(c4ccc5c(c4)OCCO5)C3)n2)cc1 (centres undefined) | ? | 14* | -6% | +
COc1ccc(OCCNc2cc(N3CCOCC3)ccc2[N+](=O)[O-])cc1 | ? | 13 | 5% | -12
CSc1nsc(SCC(=O)Nc2ccc(Br)cn2)n1 | 6% | 28* | 0% | 78*
Cc1nc2c3cnn(-c4ccccc4)c3ncn2n1 | 1% | 21* | 1% | 34*
COC(=O)c1ccccc1NC(=S)NC(=O)c1ccc(C)cc1 | -4% | 7 | 11µM* | 24
CC1=NN(c2ccccc2)C(=O)/C1=C/c1c(O)n(-c2ccc(F)c(Cl)c2)[nH]c1=O | 16% | 17* | -3% | 19
COc1ccc(CC(=O)N2CCc3ccccc3C2)cc1 | 32% | 22* | -8% | 24*
COc1ccccc1/C=C1/C(=O)N(c2ccccc2)N=C1C | 2% | -3 | 3% | -2
CC1=NN(c2nc(-c3ccc(C)cc3)cs2)C(=O)C1N=Nc1ccc2ccccc2c1 (centres undefined) | 19% | 18* | -9% | 72
O=C1NC(=O)N(CCc2ccc(F)cc2)C(=O)/C1=C/c1ccco1 | -14% | 3 | ? | 17
CC(C)C/C=C1\CCc2c([nH]c3ccccc23)C1=O | 22% | 46* | 10% | 88*
Cc1ccc(S(=O)(=O)NCCc2cn3ccsc3n2)cc1 | 0% | nt | -17% | nt
O=C(c1cc(-c2ccco2)on1)N1CCCc2ccccc21 | 29% | 16* | ? | 105*
O=C(Nc1ccc(-c2cscn2)cc1)C1CCCN(Cc2ccccc2)C1 (centres undefined) | 10% | 24* | -2% | 19
CC(=O)Nc1ccc(S(=O)(=O)N/N=C/c2ccc(C)s2)cc1 | 207% | 48* | 0% | 73*
COC(=O)c1ccccc1NC(=O)N1CSC[C@H]1C(=O)OC | -27% | -1 | 28µM* | -17
CC(C)Oc1cccc(C(=O)NC(=S)Nc2ccc(Cl)c(C(=O)O)c2)c1 | 32% | 8 | 40µM* | 32
Cc1ccc(C)c(CN2C(=O)c3ccccc3S(=O)c3ccc(C(=O)NCc4ccco4)cc32)c1 (centres undefined) | -22% | nt | -3% | nt
COc1ccc(NC(=O)C2CC(c3ccc(OC)c(OC)c3)=NO2)cc1OC (centres undefined) | -5% | 1 | 2% | -15
CCOc1ccc(S(=O)(=O)Nc2cccc(-c3ccc(N4CCCCCC4)nn3)c2)cc1 | 25% | 25* | 1% | 41*
O=C(COC(=O)c1ccc(S(=O)(=O)N2CCCC2)cc1)NCc1ccco1 | -15% | 3 | 40µM* | 1
SMILES | FMDV antiviral | CHX counter | Sm TGR inh | Shiga inhibitor
CC(=O)c1ccc(S(=O)(=O)Nc2cccc(-c3ccc(N4CCCCC4)nn3)c2)cc1 | 20% | nt | -5% | nt
COc1cccc(-n2nnc3c(=O)n(Cc4ccccc4F)cnc32)c1 | 71% | -1 | 12% | -12
Cc1cc2n(n1)C(c1ccccc1)CC(c1ccc(Br)cc1)=N2 (centres undefined) | 16% | 37* | -9% | 29*
CC(=O)Nc1ccccc1-c1nc(CNC(=O)c2cc(C)ccc2C)c(C)o1 | -8% | nt | nt | nt
c1ccc(-c2noc(-c3ccncc3)n2)nc1 | nt | 34* | -10% | 69
COc1ccc(NC(=O)N2CCN(S(=O)(=O)c3ccc4c(ccn4C)c3)CC2)c(OC)c1 | ? | nt | -1% | nt
COc1cc(C(=O)N/N=C/c2cn(Cc3ccccc3)c3ccccc23)ccc1O | ? | 14 | -4% | 24
COc1cnn(-c2cccc(Cl)c2)c(=O)c1Cl | -4% | nt | nt | nt
OCCNc1c2ccccc2nc2c(F)c(F)c(F)c(F)c12 | 22µM* | -4 | -26% | -1
COc1cccc(-c2nc(-c3ccc(NC(=O)c4cccnc4)cc3)no2)c1 | ? | -3 | 0% | -12
O=C(N/N=C/c1cccc(OC2CSC2)c1)c1ccccc1O | -19% | 26* | -2% | 85
Cn1c(SCc2ccccn2)nnc1-c1ccccc1 | 18% | 36* | 8% | 103*

High-throughput results from PubChem.
